# Laboratory results reported in PubChem BioAssay (NCATS).
# Where “and” joins values, the source holds several entries; their conditions need not be identical. Equal entries are not always repeated. Inconclusive results are not listed. Where a call stands in place of a potency, no number is given. Calls of active or inactive are those of the source. Unless noted, calls follow the shape of the dose curve; as a rule, active = well fitted curve in the direction sought with a large enough effect; inconclusive = small, poorly fitted or top-dose-only effect, or another doubt; inactive = no such curve, though single readings can be large; an effect the other way counts as inactive or inconclusive.
# What was measured:
# [1] = Cell Viability - Hek293 (AID 427;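 active = compounds whose dose-response curve shows a full or clear partial loss of cell viability, called from curve shape rather than a numeric limit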;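 also: potency is read from the fitted curve at half-maximal effect; cells exposed to compound for 40 hours at 37 °C before reading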); details: qHTS
# How it was run: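 Luminescent ATP content (CellTiter-Glo, 20 min at room temperature) was measured after a 40 hr, 37 °C compound exposure of HEK293 cells. AC50 values came from Hill-equation fits of qHTS concentration-response data normalized to DMSO and 100 uM tamoxifen.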
# [2] = Cell Viability - NIH 3T3 (AID 541); details: NIH 3T3 cell viability, qHTS; activity change, negative = cytotoxicity: at 92.2 µM (top of the series); also: nearly all actives have a fitted effect of over 25% in size
# How it was run: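 Luminescent ATP signal (CellTiter-Glo) served as the viability read-out after NIH 3T3 cells were exposed to compounds over a concentration range for 40 hr at 37 °C. Hill-equation modelling of concentration-response data gave AC50.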
# [3] = Cell Viability - H-4-II-E (AID 543); details: H-4-II-E rat hepatoma viability; series mostly up to 92.2 µM; also: nearly all actives have a fitted effect of over 35% in size
# How it was run: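 Luminescent ATP signal (CellTiter-Glo) served as the viability read-out, with cytotoxicity seen as a concentration-dependent ATP drop. Cells were treated for 40 hours in complete medium. AC50 values derive from Hill-equation modelling.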
# [4] = Cellular Toxicity (caspase-3) N2a (AID 665); details: N2a cells, luminescence, normalized: DMSO 0%, 10 µM staurosporine 100%; at 92.2 µM (top of the series);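 also: compound exposure lasted 16 h at 37 °C before readout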
# How it was run: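 N2a cells, 1500/well, 5 h settle at 37 °C; cpd 16 h, 37 °C; Caspase-Glo 3/7, 1 h RT; luminescence. Norm: DMSO = 0, 10 uM staurosporine = 100%. AC50, Hill fit.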
# [5] = MultiTox-Fluor Cytotoxicity Assay - LYMP1-001 - Dead Cells (AID 946); details: LYMP1-001 lymphoblastoid cells, dead-cell protease fluorescence; series mostly up to 92.2 µM
# How it was run: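 Cytotoxicity as increased dead-cell protease fluorescence (bis-AAF-R110, 485/520 nm), read 60 min after MultiTox-Fluor reagent. Human lymphoblastoid line exposed 16 h; Hill-fitted AC50, with DMSO as 0% and 15 uM tetraoctylammonium bromide as 100%.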
# [6] = molecular target: Bile acid receptor (Homo sapiens) (UniProt Q96RI1); assay: qHTS assay for small molecule antagonists of farnesoid X receptor signaling (AID 588526; calls by dose curve); details: HEK293T FXR-UAS-bla, beta-lactamase ratio, antagonist mode; series mostly up to 76.7 µM
# How it was run: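 Beta-lactamase reporter antagonist mode: HEK293T FXR-UAS-bla cells, titrated compound, CDCA stimulation, 16 h 37 C, CCF4 dye 2 h RT. Data normalized to CDCA 50 uM and DMSO; Hill-fit IC50.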
# [7] = molecular target: Peroxisome proliferator-activated receptor delta (Homo sapiens) (UniProt Q03181); assay: qHTS assay for small molecule agonists of peroxisome proliferator-activated receptor delta signaling (AID 588534; calls by dose curve); details: HEK293T PPARdelta-UAS-bla, beta-lactamase ratio, 18 h; series mostly up to 76.7 µM
# How it was run: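 Fluorescence from CCF4 substrate cleavage by beta-lactamase reporter, read 2 hrs at RT, measured agonist activity. Compounds were tested with 18 hrs exposure at 37 C. Concentration-response data fitted to Hill equation.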
# [8] = qHTS assay for small molecule antagonists of peroxisome proliferator-activated receptor delta signaling (AID 588535; active = well fitted inhibition curve with a large enough effect in the signal ratio, with a control signal flat, not every such curve was filed as active; the % refers to the signal ratio;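 as to max response: cells co-treated with a PPAR-delta agonist as stimulator during compound exposure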); details: HEK293T PPARd-UAS-bla, beta-lactamase FRET ratio, 18 h; 460 nm channel
# How it was run: (§1)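 HEK293T PPAR-delta-UAS-bla cells, 4000/well, 2% charcoal/dextran FBS; 5 h 37 C; cpd titration; 18 h 37 C; CCF4 2 h RT; FI 460/530 nm; Hill fit → IC50, efficacy.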
# [9] = molecular target: Peroxisome proliferator-activated receptor delta (Homo sapiens) (UniProt Q03181); assay: as above; details: HEK293T PPARd-UAS-bla, beta-lactamase FRET ratio, 18 h; series mostly up to 76.7 µM
# How it was run: as §1
# [10] = molecular target: Thyroid hormone receptor beta (Homo sapiens) (UniProt P10828); assay: qHTS assay for small molecule antagonists of thyroid hormone receptor beta signaling (AID 588547; active = well fitted inhibition curve with a large enough effect in the signal ratio, with a control signal flat, not every such curve was filed as active; the % refers to the signal ratio;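 also: cells stimulated with 0.4 nM T3 agonist during compound exposure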); details: TR-UAS-bla HEK293, beta-lactamase ratio, antagonist mode, 18 h
# How it was run: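 Inhibition of T3-driven (0.4nM final) beta-lactamase reporter activity was measured over 0.59 nM to 92 uM compound after 18 h at 37 C. The cells were GripTite HEK293 TR-UAS-bla in charcoal/dextran-stripped serum, with CCF4 ratio read-out and IC50 from Hill fits.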
# [11] = molecular target: Peroxisome proliferator-activated receptor alpha (Homo sapiens) (UniProt Q07869); assay: qHTS assay for small molecule agonists of the peroxisome proliferator-activated receptor alpha (PPARalpha) signaling pathway (AID 651778); details: PathHunter PPARalpha complementation, chemiluminescence, 6 h; stronger effect = higher value
# How it was run: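 Chemiluminescence from complemented enzyme reported PPARalpha activation in cells after 6 hr of compound treatment at 37 C. The detection reagent was incubated for 60 min at room temperature, and compounds were scored as agonists.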
# [12] = Cell Viability - HUV-EC-C (AID 542); details: HUV-EC-C endothelial cell viability, qHTS; series mostly up to 92.2 µM; also: nearly all actives have a fitted effect of over 35% in size
# How it was run: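 qHTS cytotoxicity: HUV-EC-C, 1000 cells/well, 5 hr settle, compound 40 hr 37 °C, CellTiter-Glo, luminescence. AC50 via Hill equation.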
# [13] = molecular target: Peroxisome proliferator-activated receptor gamma (Homo sapiens) (UniProt P37231); assay: qHTS assay for small molecule antagonists of peroxisome proliferator-activated receptor gamma signaling (AID 588537; active = well fitted inhibition curve with a large enough effect in the signal ratio, with a control signal flat, not every such curve was filed as active; the % refers to the signal ratio;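 also: reporter cells co-stimulated with 50 nM rosiglitazone agonist during compound treatment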); details: HEK293 PPARg-UAS-bla, beta-lactamase ratio, antagonist mode; series mostly up to 76.8 µM
# How it was run: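 Antagonist mode, beta-lactamase reporter in HEK293; charcoal/dextran FBS 1%; 3000 cells/well, 37 C 6-6.5 h; cpd titration + rosiglitazone 50 nM final, 16 h 37 C; CCF4, 2 h RT; 460/530 nm; Hill fit → IC50, efficacy.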
# [14] = molecular target: Retinoic acid receptor RXR-alpha (Homo sapiens) (UniProt P19793); assay: qHTS assay for small molecule agonists of retinoid X receptor alpha signaling (AID 588544; calls by dose curve); details: HEK293T RXRa-UAS-bla, beta-lactamase reporter, 18 h; series mostly up to 76.7 µM
# [15] = molecular target: Voltage-gated inwardly rectifying potassium channel KCNH2 (Homo sapiens) (UniProt Q12809); assay: qHTS Assay for Small Molecule Inhibitors of the Human hERG Channel Activity (AID 588834); details: U2OS BacMam hERG, FluxOR thallium flux fluorescence; series mostly up to 92.2 µM;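 also: top concentration of the series differs between compounds; lower thallium flux fluorescence means stronger hERG block; nearly all actives have a fitted effect of over 50% in size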
# How it was run: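 hERG-BacMam U2OS, 2000 cells/well; 0.7X FluxOR loading 1 hr RT dark; cpd ~10 min 37 °C; stim buffer; FDSS fluorescence 2 min @ 1 s; AC50 Hill fit.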
# [16] = MultiTox-Fluor Cytotoxicity Assay - LYMP1-003 - Dead Cells (AID 961); details: LYMP1-003 lymphoblastoid cells, dead-cell protease fluorescence; series mostly up to 92.2 µM; also: nearly all actives have a fitted effect of over 70% in size
# How it was run: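 Dead-cell protease release, detected as bis-AAF-R110 fluorescence at 485/520 nm, was measured in LYMP1-003 cells after 16 h compound treatment at 37 C. AC50 values came from Hill-modeled qHTS curves normalized to DMSO (0%) and 15 uM tetraoctylammonium bromide (100%).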
# [17] = Cell Viability - LYMP2-007 (AID 979); details: LYMP2-007 lymphoblastoid cell viability; series mostly up to 92.2 µM;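 also: cells exposed to compound for 24 h before reading; nearly all actives have a fitted effect of over 60% in size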
# How it was run: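 Luminescent ATP signal (CellTiter-Glo) serves as the viability read-out after 24 hr compound treatment of lymphoblastoid cells in complete medium at 37 C. Concentration-response data were fitted to the Hill equation to give AC50 values.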
# [18] = Cell Viability - LYMP2-026 (AID 989); details: LYMP2-026 lymphoblastoid cell viability, qHTS; series mostly up to 92.2 µM; also: nearly all actives have a fitted effect of over 50% in size
# How it was run: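 Luminescent ATP signal (CellTiter-Glo, 30 min room temperature) measures viable lymphoblastoid cells after 24 hr compound treatment at 37 C. Decreased ATP reflects acute toxicity; AC50 values come from Hill-equation modeling.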
# [19] = qHTS assay for environmental chemicals that activate the Aryl hydrocarbon Receptor (AhR) signaling pathway (AID 651777); details: 1A2-DRE human hepatoma cells, luciferase, 24 h; activation: stronger effect = higher value; also: nearly all actives have a fitted effect of over 15% in size
# How it was run: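 Human hepatoma 1A2-DRE cells, stably carrying a dioxin response element and CYP1A2 promoter driving luciferase, were exposed to compounds for 24 hr at 37 C and 5% CO2. Luciferase signal was then read after 30 min One-Glo at room temperature.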
# [20] = qHTS assay for small molecule disruptors of the mitochondrial membrane potential - 5 hr assay (AID 651755; calls by dose curve; also: nearly all actives have a fitted effect of over 40% in size); details: JC-1-type ratio dye; series mostly up to 92.2 µM
# How it was run: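 HepG2, 2,000 cells/well, overnight attach; cpd or DMSO 5 hr, 37C/5% CO2; Mito-MPS 30 min 37C; fluor 490/535 + 540/590 nm.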
# Chain of Bile acid receptor (Homo sapiens) (Q96RI1 whole entry, looked up): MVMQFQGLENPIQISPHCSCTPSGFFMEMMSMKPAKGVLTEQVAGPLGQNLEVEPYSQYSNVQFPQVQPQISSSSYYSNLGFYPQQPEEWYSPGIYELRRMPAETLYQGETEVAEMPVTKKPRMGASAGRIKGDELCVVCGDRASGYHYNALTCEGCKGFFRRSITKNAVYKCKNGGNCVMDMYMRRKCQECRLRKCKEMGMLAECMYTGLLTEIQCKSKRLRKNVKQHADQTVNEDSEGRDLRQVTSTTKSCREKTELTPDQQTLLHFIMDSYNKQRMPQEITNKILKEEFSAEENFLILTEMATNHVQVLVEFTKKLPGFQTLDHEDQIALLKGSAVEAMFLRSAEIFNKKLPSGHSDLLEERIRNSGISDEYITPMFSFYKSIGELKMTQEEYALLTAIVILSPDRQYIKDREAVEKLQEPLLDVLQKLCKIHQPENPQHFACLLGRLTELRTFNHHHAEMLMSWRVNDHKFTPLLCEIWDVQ
# Chain of Peroxisome proliferator-activated receptor delta (Homo sapiens) (Q03181 whole entry, looked up): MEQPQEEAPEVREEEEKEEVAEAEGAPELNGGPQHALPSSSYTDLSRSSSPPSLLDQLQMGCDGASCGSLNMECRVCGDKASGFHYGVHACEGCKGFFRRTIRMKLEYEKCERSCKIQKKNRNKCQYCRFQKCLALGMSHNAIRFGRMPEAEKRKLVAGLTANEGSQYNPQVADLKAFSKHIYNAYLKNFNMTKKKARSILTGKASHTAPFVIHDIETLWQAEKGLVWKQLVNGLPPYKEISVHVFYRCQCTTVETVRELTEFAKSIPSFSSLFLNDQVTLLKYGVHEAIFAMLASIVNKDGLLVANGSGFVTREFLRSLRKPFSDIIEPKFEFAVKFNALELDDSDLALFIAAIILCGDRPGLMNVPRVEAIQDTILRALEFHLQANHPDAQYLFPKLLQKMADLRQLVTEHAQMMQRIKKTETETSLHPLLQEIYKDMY
# Chain of Peroxisome proliferator-activated receptor alpha (Homo sapiens) (Q07869 whole entry, looked up): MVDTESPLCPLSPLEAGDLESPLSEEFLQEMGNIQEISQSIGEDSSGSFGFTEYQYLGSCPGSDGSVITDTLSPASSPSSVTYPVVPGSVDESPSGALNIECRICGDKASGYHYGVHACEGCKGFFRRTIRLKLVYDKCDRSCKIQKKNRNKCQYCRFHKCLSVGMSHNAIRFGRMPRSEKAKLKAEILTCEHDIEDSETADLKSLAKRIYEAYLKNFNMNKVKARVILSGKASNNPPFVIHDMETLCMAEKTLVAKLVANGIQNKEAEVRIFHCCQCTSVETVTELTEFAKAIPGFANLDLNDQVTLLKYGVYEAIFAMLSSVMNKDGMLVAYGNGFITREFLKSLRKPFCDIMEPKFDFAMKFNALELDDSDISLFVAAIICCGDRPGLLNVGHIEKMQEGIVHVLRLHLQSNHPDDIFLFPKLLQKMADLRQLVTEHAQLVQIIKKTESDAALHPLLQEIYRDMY
# Chain of Voltage-gated inwardly rectifying potassium channel KCNH2 (Homo sapiens) (Q12809 whole entry, looked up): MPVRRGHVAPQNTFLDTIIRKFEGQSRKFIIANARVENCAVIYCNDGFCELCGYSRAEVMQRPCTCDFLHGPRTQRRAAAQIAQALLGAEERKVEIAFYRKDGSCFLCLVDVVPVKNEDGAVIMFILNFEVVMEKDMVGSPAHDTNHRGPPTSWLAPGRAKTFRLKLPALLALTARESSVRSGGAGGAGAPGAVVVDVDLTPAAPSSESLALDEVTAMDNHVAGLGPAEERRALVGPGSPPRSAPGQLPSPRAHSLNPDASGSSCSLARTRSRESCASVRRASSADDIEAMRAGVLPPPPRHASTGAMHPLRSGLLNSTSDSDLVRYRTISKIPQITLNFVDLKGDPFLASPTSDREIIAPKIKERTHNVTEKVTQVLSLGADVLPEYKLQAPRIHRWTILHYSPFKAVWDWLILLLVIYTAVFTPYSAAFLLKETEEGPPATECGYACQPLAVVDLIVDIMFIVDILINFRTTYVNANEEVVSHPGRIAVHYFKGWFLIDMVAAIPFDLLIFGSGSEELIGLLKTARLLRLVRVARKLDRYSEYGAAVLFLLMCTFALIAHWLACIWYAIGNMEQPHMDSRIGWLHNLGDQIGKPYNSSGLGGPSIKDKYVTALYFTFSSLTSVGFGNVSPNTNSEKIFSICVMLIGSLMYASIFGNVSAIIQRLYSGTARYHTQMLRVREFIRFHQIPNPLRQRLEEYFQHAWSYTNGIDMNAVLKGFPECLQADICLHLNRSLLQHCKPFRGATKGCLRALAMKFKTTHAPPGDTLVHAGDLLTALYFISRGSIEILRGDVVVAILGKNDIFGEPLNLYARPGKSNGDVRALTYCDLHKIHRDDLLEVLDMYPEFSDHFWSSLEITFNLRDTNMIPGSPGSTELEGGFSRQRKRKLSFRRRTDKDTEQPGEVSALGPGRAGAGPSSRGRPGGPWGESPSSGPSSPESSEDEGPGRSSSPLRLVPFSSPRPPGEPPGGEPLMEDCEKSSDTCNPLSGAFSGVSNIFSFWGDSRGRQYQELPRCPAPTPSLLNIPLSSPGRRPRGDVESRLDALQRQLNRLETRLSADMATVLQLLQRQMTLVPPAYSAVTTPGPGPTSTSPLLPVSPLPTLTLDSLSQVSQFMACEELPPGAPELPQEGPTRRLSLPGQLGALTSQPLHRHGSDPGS
# Chain of Peroxisome proliferator-activated receptor gamma (Homo sapiens) (P37231 whole entry, looked up): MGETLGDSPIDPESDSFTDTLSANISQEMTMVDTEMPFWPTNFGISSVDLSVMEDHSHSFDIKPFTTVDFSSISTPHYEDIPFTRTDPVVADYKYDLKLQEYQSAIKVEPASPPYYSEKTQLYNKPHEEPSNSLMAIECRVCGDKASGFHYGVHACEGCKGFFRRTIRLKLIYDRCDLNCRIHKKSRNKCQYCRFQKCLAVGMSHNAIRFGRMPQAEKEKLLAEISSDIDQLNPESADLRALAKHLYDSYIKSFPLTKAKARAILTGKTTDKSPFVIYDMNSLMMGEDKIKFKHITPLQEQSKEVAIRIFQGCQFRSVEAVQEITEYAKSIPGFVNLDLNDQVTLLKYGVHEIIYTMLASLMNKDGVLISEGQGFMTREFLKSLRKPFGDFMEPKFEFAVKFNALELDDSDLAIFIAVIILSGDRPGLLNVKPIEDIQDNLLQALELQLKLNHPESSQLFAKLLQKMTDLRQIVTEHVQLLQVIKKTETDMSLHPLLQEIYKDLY
# Chain of Thyroid hormone receptor beta (Homo sapiens) (P10828 whole entry, looked up): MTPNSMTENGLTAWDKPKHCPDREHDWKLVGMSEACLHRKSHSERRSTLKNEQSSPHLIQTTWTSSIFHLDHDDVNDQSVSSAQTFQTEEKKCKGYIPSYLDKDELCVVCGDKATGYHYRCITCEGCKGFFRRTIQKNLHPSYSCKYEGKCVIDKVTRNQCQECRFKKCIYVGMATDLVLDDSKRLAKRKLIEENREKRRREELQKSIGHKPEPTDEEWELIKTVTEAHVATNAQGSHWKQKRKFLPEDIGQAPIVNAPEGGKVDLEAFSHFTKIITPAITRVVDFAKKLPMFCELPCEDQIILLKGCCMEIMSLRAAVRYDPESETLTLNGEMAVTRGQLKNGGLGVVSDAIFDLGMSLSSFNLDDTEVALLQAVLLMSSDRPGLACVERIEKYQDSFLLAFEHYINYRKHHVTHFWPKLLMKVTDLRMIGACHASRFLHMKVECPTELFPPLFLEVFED
# Chain of Retinoic acid receptor RXR-alpha (Homo sapiens) (P19793 whole entry, looked up): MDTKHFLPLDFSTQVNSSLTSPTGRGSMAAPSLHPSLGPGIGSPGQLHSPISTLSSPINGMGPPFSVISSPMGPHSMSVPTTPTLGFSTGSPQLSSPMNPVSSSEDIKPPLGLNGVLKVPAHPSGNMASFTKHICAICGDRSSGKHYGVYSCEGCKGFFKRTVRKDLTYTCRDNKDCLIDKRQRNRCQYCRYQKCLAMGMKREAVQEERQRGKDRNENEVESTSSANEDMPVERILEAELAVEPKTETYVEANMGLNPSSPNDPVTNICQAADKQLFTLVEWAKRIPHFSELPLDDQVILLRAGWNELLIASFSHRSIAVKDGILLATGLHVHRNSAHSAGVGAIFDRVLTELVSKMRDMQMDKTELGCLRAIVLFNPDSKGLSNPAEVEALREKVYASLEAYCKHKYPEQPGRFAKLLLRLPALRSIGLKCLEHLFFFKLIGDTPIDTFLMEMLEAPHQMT
Structure (SMILES),Potency [1],"activity change, negative = cytotoxicity [2]",Potency [3],caspase-3 activation [4],Potency [5],outcome [6],outcome [7],max response [8],Potency [9],activity change % (negative = inhibition) [10],max response [11],Potency [12],Potency [13],Potency [14],Potency [15],Potency [16],Potency [17],Potency [18],activation [19],Potency [20]
CC(C)(c1ccccc1)c1ccc(O)cc1,> 92 µM (inactive),-17.8% (inactive),inactive,1.43% (inactive),inactive,inactive,inactive,13%,inactive,-5.71% (inactive) and 17.9% (inactive),-2.53% (inactive) and 0.007% (inactive),–,–,–,–,–,–,–,–,–
C[N+](C)(C)Cc1ccccc1,> 92 µM (inactive),–,–,-0.692% (inactive),–,inactive,inactive,-16.9% and 15.9%,inactive,-5.57% (inactive) and -5.51% (inactive),-5.46% (inactive) and 0.269% (inactive),inactive,inactive,inactive,inactive,–,–,–,–,–
c1nc[nH]n1,> 92 µM (inactive),–,–,-1.83% (inactive),inactive,inactive,inactive,-9.48%,inactive,–,7.97% (inactive),inactive,–,inactive,inactive,inactive,inactive,inactive,–,–
Nc1ccccc1Cl,> 92 µM (inactive),-1.33% (inactive),–,1.48% (inactive),inactive,inactive,inactive,6.02%,inactive,-4.52% (inactive),-2.66% (inactive),inactive,–,–,inactive,inactive,–,–,–,–
C1CCC2CCCCC2C1 (stereo unspecified),> 92 µM (inactive),-13.5% (inactive),–,-0.192% (inactive),inactive,inactive,–,-10.8%,inactive,–,-8.42% (inactive),–,inactive,–,–,–,inactive,inactive,-0.339% (inactive),–
CCN(CC)c1ccccc1,> 92 µM (inactive),–,inactive,–,–,inactive,–,–,–,–,–,–,–,inactive,inactive,inactive,–,–,-0.415% (inactive),–
CC(O)CCl (stereo unspecified),–,4.45% (inactive),inactive,–,–,inactive,–,-27.3% and -9.22%,inactive,–,-0.405% (inactive) and -1.63% (inactive),inactive,inactive,–,inactive,inactive,–,inactive,–,–
CN=C=S,> 92 µM (inactive),–,inactive,–,–,inactive,inactive,11.4%,inactive,–,–,inactive,inactive,inactive,inactive,–,inactive,inactive,0.215% (inactive) and 0.204% (inactive),–
NC(=S)Nc1ccccc1,> 92 µM (inactive),–,–,-3.2% (inactive) and -1.82% (inactive),inactive,inactive,inactive,-9.7% and -15%,inactive,–,–,inactive,inactive,inactive,inactive,–,–,inactive,–,inactive
